Results as given in PubChem BioAssay AID1159580 (chemical genetic matrix, 2015).
Where “and” joins values, the source holds several entries; their conditions need not be identical. Equal values may be shown once. Out of some 5,500 compounds screened, about 2,000 (36%) were called active. Inconclusive results (about 18%) are left out. Cut-off read from the data, not from the text of the source: active = normalized growth mostly below about 0.91 (no sharp cut-off); inconclusive = no clear call, values can overlap the other calls; inactive = mostly above about 0.92. This is one part of the list.

Assay: chemical genetic growth profiling, strain panel (AID 1159580);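 note: tested at 20 µM; growth read once vehicle control cultures reached saturation at 30 °C; 1 = growth at the plate median or of vehicle wells; lower values mean less growth of the strain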
Details: S. cerevisiae deletion strains, growth OD

Measured: normalized growth

O=c1[nH]c2cc(Cl)c(Cl)cc2[nH]c1=O
inactive: locus YAL013W, strain DEP1, active compounds read low 1 and 0.993 | locus YAL021C, strain ccr4, active compounds read low 1.03 | locus YAL026C, strain drs2, active compounds read low 0.993 | locus YAL030W, strain snc1, active compounds read low 0.989 | locus YAL040C, strain CLN3, active compounds read low 1.11 | locus YBL061C, strain skt5, active compounds read low 0.982 | locus YBR009C, strain hhf1, active compounds read low 0.988 | locus YBR021W, strain FUR4, active compounds read low 1 | locus YBR023C, strain chs3, active compounds read low 1 | locus YBR171W, strain sec66, active compounds read low 0.98 | locus YBR229C, strain ROT2, active compounds read low 1.01 | locus YBR231C, strain swc5, active compounds read low 0.979 | locus YBR279W, strain paf1, active compounds read low 0.985 | locus YCL011C, strain gbp2, active compounds read low 0.984 | locus YCL016C, strain dcc1, active compounds read low 0.997 | locus YCL029C, strain bik1, active compounds read low 1.04 | locus YCL061C, strain MRC1 (second series), active compounds read low 1.01 | locus YCL069W, strain vba3, active compounds read low 0.999 | locus YCR088W, strain abp1, active compounds read low 0.997 | locus YDL005C, strain med2, active compounds read low 0.982 | locus YDL035C, strain GPR1, active compounds read low 1.01 | locus YDL040C, strain nat1, active compounds read low 0.994 | locus YDL074C, strain BRE1, active compounds read low 1.03 | locus YDL101C, strain DUN1, active compounds read low 1.02 | locus YDL134C, strain PPH21, active compounds read low 1.01 | locus YDL185W, strain tfp1, active compounds read low 1.02 | locus YDL192W, strain arf1, active compounds read low 1.02 | locus YDR001C, strain nth1, active compounds read low 1 | locus YDR069C, strain doa4, active compounds read low 0.969 | locus YDR101C, strain arx1, active compounds read low 1.03 | locus YDR137W, strain rgp1, active compounds read low 0.994 | locus YDR150W, strain NUM1, active compounds read low 1.01 | locus YDR159W, strain sac3, active compounds read low 0.901 | locus YDR162C, strain NBP2, active compounds read low 1.01 | locus YDR195W, strain ref2 1 | locus YDR297W, strain sur2, active compounds read low 0.99 | locus YDR318W, strain mcm21, active compounds read low 1.02 | locus YDR334W, strain swr1, active compounds read low 0.994 | locus YDR335W, strain msn5, active compounds read low 1 | locus YDR363W, strain ESC2, active compounds read low 0.968 | locus YDR388W, active compounds read low 1.02 | locus YDR392W, strain spt3, active compounds read low 0.92 | locus YDR502C, strain sam2, active compounds read low 1.03 | locus YEL003W, strain gim4, active compounds read low 0.993 | locus YEL037C, strain rad23, active compounds read low 1 | locus YEL061C, strain CIN8 (second series), active compounds read low 1.01 | locus YEL061C, strain CIN8, active compounds read low 1.01 | locus YER002W, strain NOP16, active compounds read low 0.997 | locus YER015W, strain faa2, active compounds read low 0.995 | locus YER016W, strain bim1, active compounds read low 0.992 | locus YER110C, active compounds read low 1.04 | locus YER111C, strain swi4, active compounds read low 0.991 | locus YER155C, strain BEM2 (second series), active compounds read low 0.967 | locus YER155C, strain BEM2, active compounds read low 1 | locus YER167W, strain BCK2, active compounds read low 1.02 | locus YFR010W, strain ubp6, active compounds read low 0.985 | locus YGL078C, strain dbp3, active compounds read low 1.03 | locus YGL086W, strain mad1, active compounds read low 1.01 | locus YGL167C, strain pmr1, active compounds read low 0.999 | locus YGL173C, strain kem1, active compounds read low 0.984 | locus YGL227W, strain vid30, active compounds read low 0.986 | locus YGL240W, strain doc1, active compounds read low 0.966 | locus YGL248W, strain PDE1, active compounds read low 1.01 | locus YGL253W, strain hxk2, active compounds read low 0.975 | locus YGR078C, strain PAC10, active compounds read low 1.02 and 1.04 | locus YGR135W, strain pre9, active compounds read low 1.02 | locus YGR229C, strain SMI1, active compounds read low 1.01 | locus YGR252W, strain gcn5, active compounds read low 1.01 | locus YHR013C, strain ard1, active compounds read low 0.988 | locus YHR027C, strain rpn1, active compounds read low 0.986 | locus YHR030C, strain SLT2, active compounds read low 1.01 | locus YHR079C, strain IRE1 (second series), active compounds read low 1.02 | locus YHR094C, strain hxt1, active compounds read low 1.01 | locus YHR129C, strain ARP1, active compounds read low 1.01 | locus YHR142W, strain chs7, active compounds read low 1.01 | locus YHR200W, strain rpn10, active compounds read low 1.02 | locus YIL066C, strain RNR3, active compounds read low 1.01 | locus YIL073C, strain SPO22, active compounds read low 1.1 | locus YIL125W, strain kgd1, active compounds read low 1.02 | locus YIR030C, strain dcg1, active compounds read low 1.04 | locus YJL092W, strain hpr5, active compounds read low 0.997 | locus YJL095W, strain BCK1 (second series), active compounds read low 1.02 | locus YJL095W, strain BCK1, active compounds read low 1.02 | locus YJL115W, strain asf1, active compounds read low 1 | locus YJL129C, strain trk1, active compounds read low 0.95 | locus YJL134W, strain LCB3, active compounds read low 1.01 | locus YJL154C, strain vps35, active compounds read low 0.999 | locus YJL164C, strain tpk1, active compounds read low 0.998 | locus YJL166W, strain qcr8, active compounds read low 0.989 | locus YJL168C, strain set2, active compounds read low 1.02 | locus YJL187C, strain SWE1 (second series), active compounds read low 1.01 | locus YJR043C, strain POL32, active compounds read low 1.01
